# Measurements taken from ChEMBL document CHEMBL3988442, “University of Dundee, Small-Polar-MMV Screening Library” (2021).
# About 420 (0.61%) of roughly 69,000 compounds showed an effect of 50% or more. The list comes from a sample in which strong results are over-represented; it also holds similar structures and randomly drawn compounds.
# Biological target: T1, Histidine--tRNA ligase (Leishmania infantum) (UniProt A4I591)
# T1 sequence (whole entry): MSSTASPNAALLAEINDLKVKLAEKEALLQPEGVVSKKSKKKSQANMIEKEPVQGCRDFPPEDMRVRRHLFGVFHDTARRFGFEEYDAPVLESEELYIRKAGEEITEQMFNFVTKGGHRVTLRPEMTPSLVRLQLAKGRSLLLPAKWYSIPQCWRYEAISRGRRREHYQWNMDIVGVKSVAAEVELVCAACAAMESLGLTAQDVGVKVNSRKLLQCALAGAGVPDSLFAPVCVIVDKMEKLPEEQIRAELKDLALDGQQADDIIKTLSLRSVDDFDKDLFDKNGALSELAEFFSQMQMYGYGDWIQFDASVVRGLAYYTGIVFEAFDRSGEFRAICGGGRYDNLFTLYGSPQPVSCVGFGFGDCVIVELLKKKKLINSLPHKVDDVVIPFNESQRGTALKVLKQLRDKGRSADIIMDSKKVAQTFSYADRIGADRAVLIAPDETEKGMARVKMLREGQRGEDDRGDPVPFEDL
# Assay: Leishmania infantum Histidine tRNA synthetase (LdHisRS)
# Type: functional
# Parameters: scale not given: in the data most compounds retested in dose-response had high values
# Details: 30 µM
row,SMILES,Percent Effect
1,O=C(NCc1ccoc1)Nc1ccc(CN2CCOC2=O)cc1,2.88%
2,Cn1cnc2c1CCN(Cc1csc(-c3ccc(F)cc3)n1)C2,10.2%
3,Cc1nc(-c2ccco2)ccc1C(=O)N1CCc2nnc(N)cc2C1,2.63%
4,Clc1cc(NCc2ccncc2)nc2[nH]ccc12,71.1%
5,CSc1ccccc1CN1C[C@@H]2CC[C@H](C1)N(CC1CC1)C2=O,21.6%
6,O=C(N[C@@H]1CN(c2ncccn2)[C@@H]2CCCO[C@@H]21)c1cnccn1,18.9%
7,Cc1ccc(N2CC[C@@H]3O[C@@H](COCc4cccnc4)CC[C@@H]32)nn1,13.2%
8,Clc1cc(NCc2ncc[nH]2)nc2[nH]ccc12,10.8%
9,Cn1cc(NC(=O)CCc2ccsc2)ccc1=O,103%
10,COc1ccccc1C1(CNCc2ccc(C#N)cc2)CCOCC1,60.4%
11,O=C(Cc1cccc(F)c1)N1C[C@H]2CN(Cc3cccnc3)C[C@H]2C1,3.85%
12,Cc1ccoc1C(=O)N1C[C@H](OCC2CC2)[C@H]2OCCC[C@H]21,2.65%
13,O=C(Nc1cnn(Cc2ccc(F)cc2Cl)c1)C1CC1,15.9%
14,O=C(c1ccc(F)cc1)N1C[C@@H]2OCCN(c3ncccn3)[C@@H]2C1,18.9%
15,Cc1nc(N2CCCC2)nc2c1CCN(C(=O)C1CCCC1)CC2,23.3%
16,O=C1[C@@H]2C[C@H](O)CCN2C(=O)CN1CCSc1ccccn1,17.6%
17,COc1ncccc1CN1C[C@@H]2C[C@@H](C(=O)NCC3CC3)N(C)[C@@H]2C1,24.8%
18,COc1cccc(C2C3=C(COC3=O)Nc3[nH]nc(C)c32)c1OC (stereo unspecified),16.7%
19,CCN1c2ccc(-c3cncn3CC(=O)NC(C)(C)C)cc2CC1C (stereo unspecified),42.1%

row,SMILES,Percent Effect
1,O=C1CC(c2ccc(C(=O)O)cc2)c2ncn(-c3ccc(Cl)cc3)c2N1 (stereo unspecified),55%
2,CCC1CN(CC(=O)NCCN2CCCCC2)c2ccccc2S1 (stereo unspecified),27.2%
3,CCCn1nc2c(cc1=O)CN(Cc1nc(-c3ccoc3)no1)CC2,2.67%
4,O=C(NC[C@@]1(COc2cnccn2)C[C@@H](O)[C@@H](O)C1)C1CCCC1,18.9%
5,O=C(C[C@H]1[C@H]2CN(Cc3ccsc3)C[C@@H]12)N1CCCC1,15.5%
6,Cn1cccc(NC(=O)NCCOCc2ccccc2)c1=O,22%
7,COc1cc(N2C[C@H](C(=O)N3CCCC3)[C@@H]3CCO[C@@H]3C2)ncn1,8.06%
8,CCC1=N[C@@]2(CC[C@@H]3CN(S(C)(=O)=O)C[C@@H]32)C(=O)N1CC(C)C,7.96%
9,Cn1ccnc1CN1CCN(Cc2ccccc2)[C@@H]2CS(=O)(=O)C[C@@H]21,5.59%
10,Cc1cc(C)n(CC(=O)N2CCCCC2CCN(C)C)c(=O)n1 (stereo unspecified),16%
11,CCCN(C(=O)COC)c1nc2c(s1)CCc1c-2cnn1C,80%
12,CCCn1cc(Cl)c(C(=O)N2C[C@H]3C[C@H](OC)C[C@H]3C2)n1,8.63%
13,Cn1cc(NC(=O)c2ccccn2)cc(Br)c1=O,15.4%
14,O=C(Nc1cccc2ccccc12)N1CCC(N2CCSCC2)CC1,18.3%
15,COCc1csc(NC(=O)NCc2ccsc2)n1,14.3%
16,Fc1ccc(F)c(CN2CCC(c3cc4ncccc4cn3)CC2)c1,35.2%
17,Cc1ccc(C(=O)N2CCO[C@H]3[C@H](OCc4ccccn4)CC[C@@H]32)o1,19.3%
18,CC(C)c1nnc2n1CCN(C(=O)c1ccc(Cn3cccc3)cc1)C2,14.9%
19,CC1=C(C#N)C(=O)NC(=O)/C1=C\c1c(C)nn(-c2ccc(C)cc2)c1O,70.1%

row,SMILES,Percent Effect
1,Cc1ccnc(C(=O)N2C[C@@H]3CN(S(C)(=O)=O)CCO[C@@H]3C2)c1,8.77%
2,COCCN1CCCc2sc(C(=O)NCC3CCCO3)nc21 (stereo unspecified),52.8%
3,CNC(=O)[C@@H]1[C@@H](c2ccccc2)CN2CCN(Cc3ccccn3)C[C@H]12,8.16%
4,CCn1nc2c(cc1=O)CN(c1ncnc3sccc13)CC2,102%
5,Cc1noc(C(C)Nc2ccc(N3CCOCC3)cc2C)n1 (stereo unspecified),63%
6,O=C1CC(c2ccc(C(=O)O)cc2)c2ncn(-c3ccc(F)cc3)c2N1 (stereo unspecified),81.7%
7,CCCS(=O)(=O)N1C[C@@H](Oc2ncccc2F)[C@H]2OCCC[C@H]21,8.22%
8,O=C(NCCCC(=O)N1CCN(CC2CC2)c2ccccc21)C1CC1,11.8%
9,Cn1cc(C(C)(O)CNC(=O)c2cc(Br)cn2C)cn1 (stereo unspecified),25.5%
10,C[C@H]1C(=O)NC[C@H]2CN(Cc3cccc(F)c3)C[C@H]21,15.6%
11,COCCN1C(=O)CO[C@H]2CN(Cc3cccc(OC)c3F)C[C@@H]21,8.25%
12,CCSc1ccc(NC(=O)N2CCCC2c2ccncc2)cn1 (stereo unspecified),1.65%
13,Cc1cccc(CN2C[C@@H]3OCCN(CC(=O)N(C)C)[C@@H]3C2)c1,13.5%
14,O=C(NCc1ccco1)[C@@H]1CC[C@@H]2[C@@H](CCN2Cc2ccc(F)cc2)O1,69.9%
15,CNC(=O)[C@@]12CCO[C@@H]1CCN(S(=O)(=O)c1ccccc1)C2,15%
16,CCn1cc(CNc2ccc3nccnc3c2)cn1,90.9%
17,COc1ccccc1C(C)(C)NCc1ccc(C)o1,2.86%
18,Cc1oncc1C(=O)N1CC[C@H]2C[C@H](c3ccncn3)O[C@@H]2C1,7.27%
